PubChem BioAssay AID1845226 (National Center for Advancing Translational Sciences (NCATS), 2023)
Inconclusive results are not listed. Unmarked numbers belong to inactive results. The call rests on the fitted dose curve; in most records, active means well fitted inhibition curve with a large enough effect; inconclusive means small, poorly fitted or top-dose-only effect; inactive means no such curve, though single readings can be large or run the other way.

assay: Confirmatory fluorescence-based thiol-reactive (MSTI) qHTS assay for identification of artifact compounds; conditions: MSTI thiol-reactivity probe, 1 h; series mostly up to 39.2 µM; activity change, negative = inhibition: at the top concentration
From the text: PI: Alexander Tropsha Ph.D. UNC Eshelman School of Pharmacy University of North Carolina, Chapel Hill, North Carolina Hits from high-throughput screening (HTS) of chemical libraries are often false positives due to their interference with the assay detection technology. In response to this problem, we generated the largest publicly available library of chemical liabilities and developed a free webtool to predict HTS artifacts, both of which are described herein. More specifically, we generated, curated, and integrated HTS datasets for thiol reactivity, redox activity, and luciferase (firefly and nano) activity. Using these curated datasets, we developed and validated several Quantitative Structure-Interference Relationship (QSIR) models to predict nuisance behavior. […] These models were employed for virtual profiling of the National Center for Advancing Translational Science's (NCATS) in-house library, and 256 compounds for each assay were selected for the experimental validation of nuisance behavior. The BA for these external predictions ranged from 58 to 78% for compounds within the applicability domains of the models. […] The models developed in this study, along with aggregation models previously developed by our group (SCAM Detective) were implemented in "Liability Predictor," an online tool which may be used as part of chemical library design or for triaging HTS hits. Both the models and the curated datasets are publicly available at https://liability.mml.unc.edu/.
PROTOCOL TABLE SEQUENCE No. (e.g., 1, 2, 3, etc.); PARAMETER (e.g., Cells, Incubation, Reagent, etc.); VALUE; DESCRIPTION. 1; Reagent; 4 uL; […]. 2; Compounds and control; 16 nL; Kalypsis pin tool (Wako USA) equipped with a 1536-well pin head. 3; Incubation; 1 hour. 4; Detection; Fluorescence, ViewLux microplate reader, 525 nm excitation, 598 nm emission. NOTES (numbers refer to Sequence numbers above) 1. Assays determining (E)-2-(4-mercaptostyryl)-1,3,3-trimethyl-3H-indol-1-ium (MSTI) reactivity were performed as previously described in the literature with modifications for the quick identification of compounds reacting with thiol. In brief, 4 uL of MSTI or positive control Acetyl-MSTI (final concentrations of 4 uM and 4 uM, respectively) in assay buffer (2% DMSO in 1X PBS pH 7.4) was dispensed into all wells of a 1536-well assay plate (solid-bottom black plate; Greiner Bio One, Monroe, NC). 2. A Wako Pin-tool (Wako Automation, Richmond, VA) was used to transfer 16 nL of compounds (consisting of 7-plates in qHTS format, final concentration range 18.3 nM to 114 uM) or control MLS001163887 (final concentration range 1.22 nM to 40 uM). 3. Plates were centrifuged (121xg, 15 seconds) and incubated for 1 hour at room temperature protected from light. 4. Samples were read for fluorescence (Ex/Em = 525(20)/598(25) nm) on a ViewLux CCD imager (PerkinElmer). Data were normalized to Acetyl-MSTI (0% activity) and MSTI (100% activity) and the resulting percent inhibition data were fitted to a 4-parameter Hill equation using NCATS in-house software.

Row | SMILES | activity change, negative = inhibition
1 | COc1ccc2[nH]cc(CCNCc3ccc(Br)cc3)c2c1 | -9.28%
2 | C[C@H]1CCCC(=O)CCC/C=C/c2cc(O)cc(O)c2C(=O)O1 | 90.4%
3 | CC1CCCC(O)CCCCCc2cc(O)cc(O)c2C(=O)O1 (configuration not stated) | 108% [at 78.4 µM]
4 | c1ccc2sc(SNC3CCCCC3)nc2c1 | 25.4%
5 | CC[C@H]1[C@@H]2C[C@H]3[C@@H]4N(C)c5ccccc5[C@]45C[C@@H](C2[C@H]5O)N3[C@@H]1O (some centres not stated) | -8.38% [at 13.1 µM]
6 | O=c1ccc2cc(O[C@@H]3O[C@H](CO)[C@H](O)[C@H](O)[C@H]3O)c(O)cc2o1 | 5.87%
7 | COc1ccc2c3c1O[C@H]1[C@@H](O)C=C[C@H]4[C@@H](C2)NCC[C@@]341 | 31.7% [at 88 µM]
